Test results reported in the supplement of paper PMC13380429.

What was measured:
[1] = test system: Vero E6 infected with SARS-CoV-2; assay: morphology score (similarity to uninfected cells); higher = more like uninfected cells; conditions: 24 h
[2] = test system: Vero E6 infected with SARS-CoV-2; assay: SARS-CoV-2 infection rate relative to infected DMSO; higher = more infection, active = 60 or less; conditions: 24 h

Row | Structure (SMILES) | morphology score [1] | SARS-CoV-2 infection rate [2]
1 | COC(=O)N[C@H](C(=O)N1CCC[C@H]1c1ncc(-c2ccc(-c3ccc(-c4cnc([C@@H]5CCCN5C(=O)[C@@H](NC(=O)OC)C(C)C)[nH]4)cc3)cc2)[nH]1)C(C)C [daclatasvir] (10 µM) | 0.0693 | 90.5% (inactive)
2 | CCNCc1cc(C(C)(C)C)c(O)c(C(C)(C)C)c1 (10 µM) | 0.195 | 99% (inactive)
3 | CNCc1ccc(C)c(NC(=O)c2ccc(Nc3nc(-c4ccccc4)c4ccccc4n3)cc2)c1 (0.833333 µM) | 0.213 | 98% (inactive)
4 | COC(=O)C1=C(C)NC(C)=C(C(=O)OCCN(C)Cc2ccccc2)C1c1cccc([N+](=O)[O-])c1 (stereo not drawn) [nicardipine] (10 µM) | 0.0181 | 103% (inactive)
5 | CC(C)(C)c1ccc(-c2nc3ccccc3[nH]2)cc1 (10 µM) | 0.557 | 64% (inactive)
6 | CN(C)CCCNC(=O)c1ccc(-c2cc(O)c3ncccc3c2)cc1 (0.833333 µM) | -0.00508 | 108% (inactive)
7 | CC1(C)CC[C@]2(C(=O)O)CC[C@]3(C)C(=CC[C@@H]4[C@@]5(C)CC[C@H](O)C(C)(C)[C@@H]5CC[C@]43C)[C@@H]2C1 [oleanolic-acid] (10 µM) | 0.0528 | 110% (inactive)
8 | N#CSc1cc(SC#N)c(N)nc1N (0.833333 µM) | 0.125 | 98.5% (inactive)
9 | CC1(C)CC(Oc2ccc(-c3ccc(-c4cn[nH]c4)cc3O)nn2)CC(C)(C)N1 (10 µM) | -0.373 | 120% (inactive)
10 | COc1ccccc1OCC(O)CN1CCN(CC(=O)Nc2c(C)cccc2C)CC1 (stereo not drawn) [ranolazine] (10 µM) | 0.0908 | 101% (inactive)
11 | Cc1cc(O)c(C(=O)N[C@@H](C(=O)N[C@@H]2C(=O)N3C(C(=O)O)=C(CSc4nnnn4C)CS[C@H]23)c2ccc(O)cc2)cn1 [cefpiramide] (10 µM) | 0.00194 | 106% (inactive)
12 | N#Cc1ccc(Oc2ccc3c(c2)COB3O)cc1 [crisaborole] (10 µM) | 0.0741 | 105% (inactive)
13 | COc1cc([S+](C)[O-])ccc1-c1nc2cccnc2[nH]1 (stereo not drawn) [sulmazole] (10 µM) | 0.165 | 98.5% (inactive)
14 | C/C(=C\c1csc(C)n1)[C@@H]1C[C@@H]2O[C@]2(C)CCC[C@H](C)[C@H](O)[C@@H](C)C(=O)C(C)(C)[C@@H](O)CC(=O)O1 [epothilone-B] (0.833333 µM) | 0.00236 | 115% (inactive)
15 | CN(C(=O)/C=C/c1ccoc1)[C@@H]1CC[C@@]2(O)[C@H]3Cc4ccc(O)c5c4[C@@]2(CCN3CC2CC2)[C@H]1O5 [nalfurafine] (10 µM) | -0.0681 | 108% (inactive)
16 | COc1cc(Nc2ncc(F)c(Nc3ccc4c(n3)NC(=O)C(C)(C)O4)n2)cc(OC)c1OC (10 µM) | 0.09 | 124% (inactive)
17 | CCCCCCCCCCCCC/C=C/[C@@H](O)[C@@H](N)CO[P@](=O)(O)OCC[N+](C)(C)C [sphingosylphosphorylcholine] (10 µM) | 0.000181 | 112% (inactive)
18 | CCN1CCN(Cc2ccc(C(=O)Nc3ccc(C)c(Oc4ccc5c(c4)CC(=O)N5)c3)cc2C(F)(F)F)CC1 (0.833333 µM) | 0.0277 | 104% (inactive)
19 | c1ccc(CCCCN2CCC(c3ccccc3)CC2)cc1 (10 µM) | 0.286 | 73.5% (inactive)
20 | CC(C)=CCC[C@](C)(O[C@@H]1O[C@H](CO)[C@@H](O)[C@H](O)[C@H]1O)[C@H]1CC[C@]2(C)[C@@H]1[C@H](O)C[C@@H]1[C@@]3(C)CC[C@H](O[C@@H]4O[C@H](CO)[C@@H](O)[C@H](O)[C@H]4O[C@@H]4O[C@H](CO)[C@@H](O)[C@H](O)[C@H]4O)C(C)(C)[C@@H]3CC[C@]12C [ginsenoside-RD] (10 µM) | 0.0521 | 102% (inactive)
21 | CNC(=O)O[C@H]1COc2ccc(N3CCN(C4COC4)CC3)cc2[C@@H]1NC(=O)c1ccc(F)cc1 (10 µM) | 0.123 | 95.5% (inactive)
22 | O=C1NC(O)CCN1[C@@H]1O[C@H](CO)[C@@H](O)[C@H]1O (stereo partly drawn) [tetrahydrouridine] (10 µM) | 0.167 | 103% (inactive)
23 | O=C(O)[C@H](CC(=O)N1C[C@H]2CCCC[C@H]2C1)Cc1ccccc1 [mitiglinide] (10 µM) | 0.0871 | 108% (inactive)
24 | O=C(O)c1cc(-c2ccccc2)nc2ccccc12 [cinchophen] (10 µM) | 0.0922 | 104% (inactive)
